The full ranking holds about 33,000 sequences; the median of “E-score (-0.5 to 0.5)” is about -0.015, and the highest 2% start at about 0.3. This is one part of a sample in which the highest values are shown more often than they occur.
molecular target: T1, Abf1 (UniProt P14164); experiment: PBM E-score (8-mer binding enrichment) (E-score (-0.5 to 0.5)); higher = stronger / more preferred TF binding; details: protein concentration: 200 nM; construct: GST-full length
T1 sequence: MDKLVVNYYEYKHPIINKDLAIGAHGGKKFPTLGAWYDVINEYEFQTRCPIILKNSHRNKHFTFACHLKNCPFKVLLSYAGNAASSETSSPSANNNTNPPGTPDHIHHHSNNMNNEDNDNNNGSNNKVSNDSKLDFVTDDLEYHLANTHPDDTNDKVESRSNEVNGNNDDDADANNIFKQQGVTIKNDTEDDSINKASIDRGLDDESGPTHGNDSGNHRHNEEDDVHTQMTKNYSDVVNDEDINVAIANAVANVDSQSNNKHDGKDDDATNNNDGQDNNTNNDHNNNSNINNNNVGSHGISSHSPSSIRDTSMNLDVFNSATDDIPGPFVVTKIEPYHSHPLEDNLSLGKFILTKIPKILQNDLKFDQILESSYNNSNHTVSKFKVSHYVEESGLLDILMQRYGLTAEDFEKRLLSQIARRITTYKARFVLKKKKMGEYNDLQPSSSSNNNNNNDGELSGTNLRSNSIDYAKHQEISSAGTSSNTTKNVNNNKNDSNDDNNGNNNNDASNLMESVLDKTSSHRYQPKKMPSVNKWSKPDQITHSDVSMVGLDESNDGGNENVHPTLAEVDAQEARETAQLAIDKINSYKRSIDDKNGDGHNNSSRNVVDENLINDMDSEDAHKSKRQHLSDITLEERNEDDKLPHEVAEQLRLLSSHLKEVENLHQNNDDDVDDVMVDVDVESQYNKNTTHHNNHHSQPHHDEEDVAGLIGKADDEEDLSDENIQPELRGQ
Outline: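 For each ungapped eight-base word taken together with its reverse complement, the Universal PBM Analysis Suite assigned an E-score. Binding data came from GST-tagged yeast transcription factors, applied at about 100-200 nM, on universal all-10-mer Agilent arrays made double-stranded by primer extension. Fluorescent anti-GST marked bound protein, and scans were normalised with masliner.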

Sequence	PBM E-score
ACCCGGAG	-0.0473
GCCTAGAC	-0.11
ATAACCAT	0.0871
CTTAGTGC	-0.0935
ACGACGGA	0.251
ACACCGTA	0.0493
AGTATGCA	0.111
GTTAGCGA	0.32
GATACGGA	0.279
CTCAATGA	0.0427
CGGCGTTC	-0.0709
GCGTATCA	0.109
ATGACAGC	0.199
CATAGCAG	-0.126
ACCACTCG	0.187
ATCGTTTC	0.325
AACCGGGC	-0.103
CTCGTGAA	0.224
ATCGAAAA	0.0388
GGGACGTA	0.159
TCCGTAAA	0.145
CGTACTAA	0.329
CATACGGC	0.346
CTTCGTCC	0.0852
ATTATGCG	0.303

Sequence	PBM E-score
AGCGATAG	0.0445
AATGTCAG	-0.169
CACCCTGG	-0.33
ATCATGAT	0.416
ACCCTACA	-0.153
GCACACGA	0.303
GCGACGAC	0.098
TCCACGAA	0.352
GGCCCGTA	0.0104
CGAAAGGA	0.191
CGACATTC	0.0424
ATGACCTA	0.235
AGTGACCA	0.308
GTGGACAC	-0.0874
AATATCGT	0.398
ATTATGCC	0.0573
ATATCATC	0.408
ATCACTCG	0.31
AAAACGAC	0.323
GTCTGCAC	-0.061
AGACGATA	0.27
TCGTGACA	0.354
ACGAATGA	0.304
CGACCTCA	0.00561
CAACTCGC	0.0334

Sequence	PBM E-score
AAATAATT	0.212
GACACTTA	-0.0374
ATTTATAA	0.176
CTTTCGTC	0.191
CGTCTTTA	0.301
ACGATCGT	0.319
ACTGACAA	0.129
GCCCAAAA	-0.114
AGTGACTG	0.175
CTGTCGGA	-0.123
CTTCTTTA	0.12
GGTATGAC	-0.0891
GTCGCGAC	0.32
TAGAGTGA	0.248
TCGAACGA	0.236
ACGTCACG	0.326
ATAATCAC	0.331
AAGGACCC	-0.134
ATGTCAGC	0.0322
ATCACGGG	0.163
GGTTAACA	-0.138
GGGTGATA	0.38
CATCCATA	0.0978
GTGGTGTA	-0.0517
CCTGATAA	0.1

Sequence	PBM E-score
AATGACCA	0.256
TGTATCAA	-0.0209
GACGGGAC	-0.171
GATGGGCA	-0.0389
AGTTATCG	0.223
AGGTCACC	0.282
ACGGCAAT	0.277
ACTTCGTC	0.227
AGCCGTCC	0.0251
ACATTGGG	-0.0776
ATGACAAG	0.282
GGGGGCAA	-0.0502
AGTGATTA	0.351
CTAAGTGA	0.327
AAGACAAC	0.0616
TGATATAA	0.281
ATCACTCA	0.369
TCGCGGAA	0.0001
ACTCTGAC	-0.0634
GCCGTAGA	0.371
AGGGTGAT	0.335
GTTGACGA	0.21
ACCGTAGG	0.0666
GGACATAA	-0.032
ATAATTAA	0.274

Sequence	PBM E-score
CGGACATA	0.0662
CAGACGAC	0.191
AGGAGGTG	-0.248
CTCTCGTC	0.011
ATACGGGG	0.172
CCAAAAGC	-0.0875
AGGATCTC	-0.0704
CAGGGCCA	-0.227
AGTGGTGA	0.131
ATCCGGGC	-0.197
AGACTTTA	0.0584
CCCGTGCA	0.0856
GCCTACGA	0.239
AAACCGGT	-0.0782
CGTACGGC	0.396
ACGGCGCC	0.184
AGGTTACT	0.024
CTAACGAC	0.263
TCGCATAA	0.205
CAAATGAC	0.144
CAAGCCCG	-0.172
GTGATATA	0.395
GACGCCTC	-0.0456
AATCGTGG	0.125
AAGGAACA	-0.0655

Sequence	PBM E-score
GCGTGGAA	-0.105
GCGGAAAC	-0.206
GTGATCAA	0.392
CTGATAAC	0.167
CCTAAATC	0.154
AAACTCTA	-0.144
AGTCACTC	0.232
CTTATCAA	0.164
TGATATCA	0.34
GAACAGCC	-0.195
AAGGAACC	-0.053
CATCGTCG	0.231
GCGTTCAA	-0.0872
CGGTGACA	0.399
AAAGAGTG	-0.101
AGCAGGTG	-0.0258
CAAACGAC	0.198
AAGAGAAA	-0.0161
CTACGATC	0.195
GAGAAGGA	-0.18
GAATGAAA	-0.0868
GACGAAAA	0.337
CTGATGAC	0.203
GAACGACA	0.296
AGATGACC	0.132

Sequence	PBM E-score
GAGCAAGC	-0.0234
ACGGGTCC	0.142
AAATTGGC	-0.0692
CCGAGTTA	0.0322
ATTATGTC	0.303
ATTCGTAC	0.408
GAGACGAA	0.0822
AATCCAGT	0.0412
CGTACGAA	0.447
CCTCGAGA	-0.0603
CCCGTACG	0.348
CACCCGCA	-0.205
ACTCCACC	0.032
AAATCGTA	0.267
GATTGTCA	0.268
CCATTTAG	-0.118
AACGTGCA	0.0844
ATTAACCC	-0.086
CACGCAGC	0.00826
ATTACGTG	0.176
ATTCACGA	0.235
ATGGCGAG	0.0386
